Source: PubChem BioAssay
In the library only some 0.89% were active in any assay of this set; here they are far more common.
CBFb-RUNX1 inh = inhibitors of human CBF-beta and RUNX1 interaction | Q01196+Q13951 | AlphaScreen CBFb-His/RUNX1-biotin binding, biochemical | Potency, µM (highest dose often 59.8 µM), for the others: at the highest dose activity, negative = inhibition, most hits filed as inhibitors | 230,000 tested, under 10 active; note: % of control where 0% means no effect
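Compounds were screened at multiple concentrations against a preformed CBF-beta(His)/RUNX1(biotin) complex (30 nM of each) for 15 min at room temperature, followed by 90 min with nickel and streptavidin beads and AlphaScreen reading.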
CtBP-E1A blk = blocks the CtBP interaction with E1A; AlphaScreen GST-E1A/His-CtBP binding, 1536-well; stronger effect = lower value; activity change, % (concentration not given with the values); hit rate 0.49% among 340,000; AID 651724; in the data active = activity change below about -65%; inconclusive = mostly about -30% to -63%; note: % is set by controls: 0 for no effect and ±100 for the full control effect
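Protein mix (5X: 125 nM each GST-E1A, His-CtBP) was incubated with pinned compound 2 h at 37 deg C in dark, in 50 mM Tris pH 8.0 buffer with 300 mM NaCl. Glutathione donor and nickel acceptor beads followed; AlphaScreen signal read after 1 h.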
Six1-Eya2 blk = blocks human Six1 binding to Eya2 | AlphaScreen GST-Six1/His-Eya2 binding, biochemical; stronger effect = lower value | activity change, % (test concentration not listed) | hit rate 0.56% among 360,000 | AID 651725; in the data active = activity change below about -65%; inconclusive = mostly about -30% to -63%; note: % is set by controls: 0 for no effect and ±100 for the full control effect
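Homogeneous AlphaScreen proximity assay pairing GST-Six1 with His-tagged Eya2 (added as 5X mix: 250 nM and 500 nM) in 50 mM Tris pH 8.0, 300 mM NaCl, 1 mM TCEP. Glutathione donor and nickel acceptor beads; 1 h, 37 °C, dark.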
MBNL1-CUG inh = MBNL1-poly(CUG) RNA binding inhibition; Q9NR56; TR-FRET MBNL1-His/biotin-(CUG)12 binding, 665/545 ratio; Potency, µM (doses to about 57.5 µM), inactives show at the highest dose activity change, negative = inhibition, usual class: inhibitors; hit rate 0.036% among 280,000; AID 2675; active = well fitted inhibition curve with a large enough effect in the signal ratio, with a control signal flat, not every such curve was filed as active; inconclusive = small, poorly fitted or top-dose-only effect, or effect the other way, or a change in a side signal; inactive = no such curve, though single readings can be large or run the other way; the % refers to the signal ratio; note: potency is the fitted concentration of half-maximal effect; % is set by controls: 0 for no effect and ±100 for the full control effect
Target sequence (Q9NR56 whole entry, looked up): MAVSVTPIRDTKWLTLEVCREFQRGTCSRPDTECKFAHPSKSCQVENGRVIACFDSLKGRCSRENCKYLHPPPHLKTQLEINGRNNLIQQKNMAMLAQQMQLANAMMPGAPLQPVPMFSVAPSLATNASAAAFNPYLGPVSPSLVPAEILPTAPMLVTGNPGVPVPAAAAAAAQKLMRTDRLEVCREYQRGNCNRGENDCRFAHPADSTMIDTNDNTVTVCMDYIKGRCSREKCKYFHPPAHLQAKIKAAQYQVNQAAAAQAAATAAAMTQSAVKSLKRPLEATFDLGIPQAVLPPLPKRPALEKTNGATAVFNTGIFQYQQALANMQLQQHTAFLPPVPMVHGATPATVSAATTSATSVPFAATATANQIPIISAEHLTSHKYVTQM
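MBNL1-His + Biotin-(CUG)12, cpd titration 92 nM–58 uM; Tb anti-His Ab 0.055 ng/ul, SA-XL665 5 nM (final); 60 min RT; ratiometric 665/545 nm, Ex 340 nm; normalized to buffer and full-complex controls.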
Eya2 inh = inhibitors of human Eya2 phosphatase activity | O00167 | recombinant Eya2, OMFP fluorescence dephosphorylation (OMFP is methylfluorescein phosphate) | Potency, µM (series often up to 76.9 µM), without a hit: top-dose activity, negative = inhibition, usual class: inhibitors | hit rate 0.006% among 330,000 | AID 488837; note: potency is the fitted concentration of half-maximal effect; % is set by controls: 0 for no effect and ±100 for the full control effect
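Eya2 protein (added as 0.2 uM solution) was preincubated with compound for 10 min at ambient temperature in 50 mM HEPES pH 7.5, 50 mM NaCl, 5 uM MgCl2, 0.05% BSA, 1 mM DTT. OMFP (added at 50 uM) then reacted 10 min; fluorescence read at 485/525 nm.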
L3MBTL1 inh = blocks human L3MBTL1; Q9Y468; AlphaScreen L3MBTL1–H3K9me1 peptide binding; Potency, µM (series often up to 57.1 µM), for the others: top-dose activity, negative = inhibition, hits mostly inhibitors; hit rate 0.66% among 230,000; AID 485360; note: potency is the fitted concentration of half-maximal effect; % is set by controls: 0 for no effect and ±100 for the full control effect; nearly all actives have a fitted effect of over 60% in size
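First, the protein-peptide complex forms for 30 min at room temperature (L3MBTL1 50 nM, biotinylated H3K9me1 peptide 75 nM). Next, compounds are pin-transferred and incubated 30 min. Finally, AlphaScreen beads are added and read after 30 min.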
Active calls of the source: *; ? = inconclusive; nt = no result shown; [ ] = remark or other dose. Unless noted, calls come from the whole dose curve; as a rule, active = well fitted curve in the direction sought with a large enough effect; inconclusive = small, poorly fitted or top-dose-only effect, or another doubt; inactive = no such curve, though single readings can be large; an effect the other way counts as inactive or inconclusive.

SMILES	CBFb-RUNX1 inh	CtBP-E1A blk	Six1-Eya2 blk	MBNL1-CUG inh	Eya2 inh	L3MBTL1 inh
CCCCC(=O)N/N=C/c1c(O)n(-c2cccc3ccccc23)c(=O)[nH]c1=O	?	nt	-71*	nt	-8%	-20%
CCCCC(=O)N/N=C/c1c(O)n(CCCC)c(=S)[nH]c1=O	?	-66*	-74*	nt	0%	?
CC(=O)Nc1ccc(N=Cc2c(O)n(Cc3ccco3)c(=O)[nH]c2=O)cc1	-5%	-2	-18	-4%	6%	-15%
CCCCN1C(=O)/C(=C/C=C/c2ccco2)C(=O)NC1=S	?	-10	-10	-4%	1%	3.5µM*
O=C1NC(=O)N(c2ccccc2)C(=O)/C1=C\c1ccc([N+](=O)[O-])s1	?	-28	?	?	3%	nt
CN1C(=O)NC(=O)/C(=C/c2ccc([N+](=O)[O-])s2)C1=O	?	?	?	?	8%	nt
O=c1[nH]c(=O)n(Cc2ccco2)c(O)c1C=NCc1ccco1	1%	-1	-1	-21%	0%	?
CN(C)[C@@H]1C(=O)C(C(N)=O)=C(O)[C@@]2(O)C(=O)C3=C(O)c4c(O)cccc4[C@@](C)(O)C3[C@H](O)C12 (stereo partly specified)	nt	-67*	-9	nt	21%	3.2µM*
O=C(N/N=C/c1c(O)n(C2CCCCC2)c(=S)[nH]c1=O)c1ccccc1	nt	-18	-5	-12%	6%	nt
O=C(N/N=C/c1c(O)n(Cc2ccc(F)cc2)c(=S)[nH]c1=O)c1ccncc1	?	-67*	?	nt	-3%	-28%
O=C(N/N=C/C1C(=O)NC(=S)N(c2ccccc2)C1=O)c1cc(Br)c(O)c(Br)c1 (stereo unspecified)	?	-92*	-93*	29%	15%	13µM*
COC[C@H]([C@@H](O)[C@@H](O)C(=O)NCC[C@@H](C)c1nc(/C=C/C[C@H]2OC3(C[C@H](O)[C@H]2C)OC([C@@H](C[C@@H](O)[C@@H](C)[C@@H](O)[C@@H](C)/C=C(C)/C(C)=C/C=C/C(C)=C\C#N)OC)[C@@H](OP(=O)(O)O)C3(C)C)co1)N(C)C (stereo partly specified)	6%	nt	nt	nt	nt	nt
O=C(O)Cn1cc(/C=C2\C(=O)NC(=O)N(Cc3ccco3)C2=O)c2ccccc21	nt	-14	?	0%	-2%	5µM*
CCn1c(O)c(/C=N/NC(=O)c2ccncc2)c(=O)[nH]c1=S	14%	nt	-17	nt	-12%	?
FC(F)(F)c1ccc(Cl)cc1	11%[21.7 µM]	nt	nt	nt	nt	nt
NC(Cc1ccc(Cl)cc1)c1csc(Nc2cnccn2)n1 (stereo unspecified)	nt	?	-72*	nt	nt	nt
C[C@@H]1CC[C@@]2(OC1)O[C@H]1[C@@H](O)[C@H]3[C@@H]4CC[C@H]5C[C@@H](O[C@@H]6O[C@H](CO)[C@H](O[C@@H]7O[C@H](CO)[C@@H](O)[C@H](O[C@@H]8OC[C@@H](O)[C@H](O)[C@H]8O)[C@H]7O[C@@H]7O[C@H](CO)[C@@H](O)[C@H](O[C@@H]8O[C@H](CO)[C@@H](O)[C@H](O)[C@H]8O)[C@H]7O)[C@H](O)[C@H]6O)[C@H](O)C[C@]5(C)[C@H]4CC[C@]3(C)[C@H]1[C@@H]2C	5%[21.7 µM]	nt	nt	nt	nt	nt
O=C(N/N=C/c1c(O)n(Cc2ccco2)c(=O)[nH]c1=O)c1ccccc1O	?	-89*	-87*	4%	-2%	nt
COc1ccc(OC)c(N2C(=O)NC(=O)/C(=C\c3ccc([N+](=O)[O-])s3)C2=O)c1	-26%	?	-67*	nt	-24%	10µM*
CCCCC(=O)N/N=C/c1c(O)n(Cc2ccco2)c(=O)[nH]c1=O	nt	?	-75*	?	-9%	?
